# In PubChem BioAssay (Tox21):
# Several values for one entry are separate records, joined by “and”; a condition that tells them apart may be missing. Identical values can stand only once. A number with no mark means an inactive call. Inconclusive results are not listed. Where a call stands in place of a potency, no number is given. Activity calls are given as the source filed them. Unless noted, the call rests on the fitted dose curve; in most records, active means well fitted curve in the direction sought with a large enough effect in the repeat runs; inconclusive means weak or mixed curves; inactive means no such curve, though single readings can be large; an effect the other way counts as inactive or inconclusive.
# Key:
# [1] = qHTS assay to identify small molecule agonists of the androgen receptor (AR) signaling pathway in the presence of an antagonist - cell viability counter screen (AID 1259379); further: nearly all actives have a fitted effect of over 25% in size; further: potency means the concentration at half of the fitted maximal effect;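 on activity change, negative = cytotoxicity: MDA-kb2 human breast cancer cells carrying an MMTV luciferase reporter; series mostly up to about 92 µM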
# Outline: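 In MDA-kb2 cells (human breast carcinoma, MMTV-luciferase), compounds at 15 concentrations plus 3.0uM nilutamide; 16 hr, 37C, 0% CO2; CellTiter-Fluor fluorescence read for viability.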
# [2] = qHTS assay to identify small molecule agonists of the estrogen receptor beta (ER-beta) signaling pathway - cell viability counter screen (AID 1259380); further: nearly all actives have a fitted effect of over 30% in size; further: potency means the concentration at half of the fitted maximal effect
# Outline: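 Viability of ER-beta-UAS-bla HEK293T cells was determined by CellTiter-Glo luminescence following 16 hr treatment with test compounds at 37C.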
# [3] = qHTS assay to identify small molecule antagonists of the estrogen receptor beta (ER-beta) signaling pathway - cell viability counter screen (AID 1259382); further: nearly all actives have a fitted effect of over 55% in size; further: potency means the concentration at half of the fitted maximal effect;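 on activity change, negative = cytotoxicity: HEK293T cells carrying ER-beta-UAS-bla reporter stimulated with estradiol; series mostly up to about 92 µM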
# Outline: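 Tox21 10K library tested in qHTS format on ER-beta-bla HEK293T cells stimulated with 1nM E2; 16 hr treatment at 37C. Same-well CellTiter-Glo luminescence served as the cell viability measure.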
# [4] = qHTS assay to identify small molecule agonists of the estrogen receptor alpha (ER-alpha) signaling pathway in the presence of an antagonist - cell viability counter screen (AID 1259386);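 further: series mostly up to about 92 µM; cells exposed to compounds for 22 h at 37 °C before the viability read; nearly all actives have a fitted effect of over 30% in size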
# Outline: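 Fluorescent CellTiter-Fluor viability signal from VM7Luc4E2 cells, with the reagent added during the final hour of a 22hr compound exposure at 37C in the presence of 10.0nM ICI-182,780.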
# [5] = qHTS assay to identify small molecule antagonists of the progesterone receptor (PR) signaling pathway - cell viability counter screen (AID 1346798); further: nearly all actives have a fitted effect of over 50% in size; further: potency means the concentration at half of the fitted maximal effect; on activity change, negative = cytotoxicity: series mostly up to about 92 µM
# Outline: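 Same-well multiplex: after 16 hr at 37C with compound and R5020 stimulation, HEK293T cells carrying a UAS-bla reporter received LiveBLAzer substrate (2 hr RT), then CellTiter-Glo (30 min RT) for luminescent viability.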
# [6] = qHTS assay to identify small molecule agonists of the progesterone receptor (PR) signaling pathway - cell viability counter screen (AID 1346799; calls by dose curve; further: nearly all actives have a fitted effect of over 45% in size; further: potency means the concentration at half of the fitted maximal effect)
# Outline: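 Counter screen for cytotoxicity: compound-treated PR-UAS-bla HEK293T cells (16 hr, 37C, 5% CO2) were assayed with CellTiter-Glo, luminescence measured after 30 min at room temperature.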
# [7] = qHTS assay to identify small molecule antagonists of the TGF-beta/Smad signaling pathway - cell viability counter screen (AID 1346824); further: nearly all actives have a fitted effect of over 50% in size
# Outline: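 SBE-bla HEK 293T cells, incubated overnight, then compound plus 0.25 ng/mL TGF-beta1 (stock added) for 5 hr at 37 C. Viability was read in the same wells by CellTiter-Glo luminescence after 30 min at room temperature.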
# [8] = qHTS assay to identify small molecule agonists of the TGF-beta/Smad signaling pathway - cell viability counter screen (AID 1346829); further: top concentration of the series differs between compounds; nearly all actives have a fitted effect of over 45% in size
# Outline: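 SBE-bla HEK 293T cells plated overnight, compound exposure 5 hr at 37 C. Viability read in the same wells by CellTiter-Glo luminescence after 30 min at room temperature, following the beta-lactamase read.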
# [9] = molecular target: Thyrotropin-releasing hormone receptor (Homo sapiens) (UniProt P34981); test: qHTS assay to identify small molecule antagonists of the thyrotropin-releasing hormone receptor (TRHR) signaling pathway (AID 1346877; active means well fitted inhibition curve with a large enough effect in the repeat runs, not every such curve was filed as active; further: potency means the concentration at half of the fitted maximal effect; on activity, negative = inhibition: series mostly up to about 51 µM)
# Sequence of Thyrotropin-releasing hormone receptor (Homo sapiens) (P34981 whole entry, looked up): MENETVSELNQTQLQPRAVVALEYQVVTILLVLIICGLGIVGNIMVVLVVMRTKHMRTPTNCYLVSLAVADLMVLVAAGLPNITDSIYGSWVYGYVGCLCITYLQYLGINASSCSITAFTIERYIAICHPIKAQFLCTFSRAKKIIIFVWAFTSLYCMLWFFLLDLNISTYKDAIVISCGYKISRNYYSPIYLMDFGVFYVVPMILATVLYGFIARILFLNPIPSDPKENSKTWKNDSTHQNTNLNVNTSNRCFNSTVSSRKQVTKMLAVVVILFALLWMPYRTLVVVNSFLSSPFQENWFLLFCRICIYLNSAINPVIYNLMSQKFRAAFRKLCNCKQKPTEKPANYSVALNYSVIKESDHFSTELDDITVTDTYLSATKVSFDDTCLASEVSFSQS
# Outline: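 In this cell-based calcium flux format, HEK293 cells expressing TRHR received test compound for 5 min before the agonist TRH (1 nM final). Dye loading lasted 2 h at 37 °C.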
# [10] = molecular target: Thyrotropin-releasing hormone receptor (Homo sapiens) (UniProt P34981); test: qHTS assay to identify small molecule agonists of the thyrotropin-releasing hormone receptor (TRHR) signaling pathway (AID 1346891; calls by dose curve; further: series mostly up to about 58 µM)
# Outline: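 Agonist-mode calcium mobilisation screen: TRHR-transfected HEK293 cells cultured overnight (18 h), dye-loaded for 2 h at 37 °C, exposed to compounds, and monitored by fluorescence for 3 min.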
# [11] = Human pregnane X receptor (PXR) small molecule agonists, qHTS cell viability counter screen (AID 1346977); further: nearly all actives have a fitted effect of over 50% in size; further: potency means the concentration at half of the fitted maximal effect
# Outline: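 Measures live-cell protease fluorescence (CellTiter-Fluor) in PXR-Luc HepG2 cells treated 24hr with compounds at 37C. Cells had 5hr to attach before pin transfer of DMSO solutions.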
# [12] = Caspase-3/7 induction in HepG2 cells by small molecules, qHTS assay (AID 1346978); further: nearly all actives have a fitted effect of over 15% in size
# Outline: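 Wild-type HepG2 cells, 2,000/well, settled 5 hr at 37 C and 5% CO2, then compound-treated for 17 hr; caspase-3/7 activity read by luminescent Caspase-Glo 3/7 after 30 min at room temperature.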
# [13] = molecular target: Estrogen receptor (Homo sapiens) (UniProt P03372); test: qHTS assay to identify small molecule agonists of the estrogen receptor alpha (ER-alpha) signaling pathway in the presence of an antagonist (AID 1259383; calls by dose curve; further: top concentration of the series differs between compounds; nearly all actives have a fitted effect of over 15% in size)
# Sequence of Estrogen receptor (Homo sapiens) (P03372 whole entry, looked up): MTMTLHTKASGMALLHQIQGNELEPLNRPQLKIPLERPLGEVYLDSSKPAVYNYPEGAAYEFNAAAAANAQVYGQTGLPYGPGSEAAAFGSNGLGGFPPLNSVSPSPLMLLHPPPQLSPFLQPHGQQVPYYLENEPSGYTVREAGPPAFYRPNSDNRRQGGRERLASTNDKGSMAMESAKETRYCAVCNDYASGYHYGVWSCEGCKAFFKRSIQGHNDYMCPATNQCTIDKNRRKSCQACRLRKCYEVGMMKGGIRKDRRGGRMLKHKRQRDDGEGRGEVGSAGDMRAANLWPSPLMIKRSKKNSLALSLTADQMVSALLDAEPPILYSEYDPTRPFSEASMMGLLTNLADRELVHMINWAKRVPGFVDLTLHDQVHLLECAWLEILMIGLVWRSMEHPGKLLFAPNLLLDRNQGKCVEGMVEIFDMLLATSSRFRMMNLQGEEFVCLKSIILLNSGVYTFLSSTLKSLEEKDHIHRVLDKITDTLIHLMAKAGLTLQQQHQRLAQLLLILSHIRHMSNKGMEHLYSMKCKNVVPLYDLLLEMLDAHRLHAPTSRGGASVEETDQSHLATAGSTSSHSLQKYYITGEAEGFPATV
# Outline: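 In VM7Luc4E2 cells, 4,000 per well, compounds at 15 concentrations were co-incubated 22hr at 37C with 10.0nM final ICI-182,780. Luminescence from the stably transfected 4×ERE-luciferase reporter was recorded 30min after ONE-Glo addition.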
# [14] = qHTS assay to identify small molecule agonists or antagonists of the thyroid stimulating hormone receptor (TSHR) signaling pathway - wild type cell line counter screen (AID 1259384; calls by dose curve)
# Outline: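 Wild-type Hek293 cells, 800/well, 18 h at 37C, then compound with Ro20-1724 for 30 min RT. cAMP by HTRF (cAMP-d2/anti-cAMP cryptate), 1 h RT, fluorescence read. 15 concentrations, triplicates.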
# [15] = molecular target: Thyrotropin receptor (Homo sapiens) (UniProt P16473); test: qHTS assay to identify small molecule antagonists of the thyroid stimulating hormone receptor (TSHR) signaling pathway (AID 1259385; calls by dose curve; further: nearly all actives have a fitted effect of over 20% in size; further: potency means the concentration at half of the fitted maximal effect)
# Sequence of Thyrotropin receptor (Homo sapiens) (P16473 whole entry, looked up): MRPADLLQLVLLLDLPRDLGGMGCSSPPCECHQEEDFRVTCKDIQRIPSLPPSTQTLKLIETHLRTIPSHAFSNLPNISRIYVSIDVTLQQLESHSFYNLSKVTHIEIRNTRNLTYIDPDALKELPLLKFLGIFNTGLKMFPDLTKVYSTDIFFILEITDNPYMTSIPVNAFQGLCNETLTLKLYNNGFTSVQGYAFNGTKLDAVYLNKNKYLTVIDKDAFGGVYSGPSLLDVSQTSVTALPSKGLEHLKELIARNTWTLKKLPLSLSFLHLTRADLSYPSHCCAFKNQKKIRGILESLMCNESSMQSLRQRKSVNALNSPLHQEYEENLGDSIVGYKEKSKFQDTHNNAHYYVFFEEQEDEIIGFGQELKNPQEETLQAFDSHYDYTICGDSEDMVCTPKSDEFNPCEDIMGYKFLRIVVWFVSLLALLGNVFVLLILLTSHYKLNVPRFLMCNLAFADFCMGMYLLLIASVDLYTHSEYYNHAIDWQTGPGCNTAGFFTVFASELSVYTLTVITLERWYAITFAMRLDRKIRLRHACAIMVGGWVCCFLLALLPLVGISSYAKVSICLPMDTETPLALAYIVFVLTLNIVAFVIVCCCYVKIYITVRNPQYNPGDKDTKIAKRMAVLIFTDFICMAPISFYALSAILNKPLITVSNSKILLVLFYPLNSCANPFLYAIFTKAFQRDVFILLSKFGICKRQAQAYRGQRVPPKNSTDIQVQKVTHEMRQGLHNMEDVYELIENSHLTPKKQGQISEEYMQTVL
# Outline: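 TSHR-HEK293 cells (800/well) plated 18 h, then compounds with Ro20-1724 and TSH at 1.5 ng/mL final, 30 min at room temperature. cAMP quantified by HTRF (cAMP-d2/anti-cAMP-cryptate, 1 h); 15 concentrations in triplicate.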
# [16] = molecular target: Progesterone receptor (Homo sapiens) (UniProt P06401); test: qHTS assay to identify small molecule agonists of the progesterone receptor (PR) signaling pathway (AID 1346784; calls by dose curve; further: nearly all actives have a fitted effect of over 30% in size)
# Sequence of Progesterone receptor (Homo sapiens) (P06401 whole entry, looked up): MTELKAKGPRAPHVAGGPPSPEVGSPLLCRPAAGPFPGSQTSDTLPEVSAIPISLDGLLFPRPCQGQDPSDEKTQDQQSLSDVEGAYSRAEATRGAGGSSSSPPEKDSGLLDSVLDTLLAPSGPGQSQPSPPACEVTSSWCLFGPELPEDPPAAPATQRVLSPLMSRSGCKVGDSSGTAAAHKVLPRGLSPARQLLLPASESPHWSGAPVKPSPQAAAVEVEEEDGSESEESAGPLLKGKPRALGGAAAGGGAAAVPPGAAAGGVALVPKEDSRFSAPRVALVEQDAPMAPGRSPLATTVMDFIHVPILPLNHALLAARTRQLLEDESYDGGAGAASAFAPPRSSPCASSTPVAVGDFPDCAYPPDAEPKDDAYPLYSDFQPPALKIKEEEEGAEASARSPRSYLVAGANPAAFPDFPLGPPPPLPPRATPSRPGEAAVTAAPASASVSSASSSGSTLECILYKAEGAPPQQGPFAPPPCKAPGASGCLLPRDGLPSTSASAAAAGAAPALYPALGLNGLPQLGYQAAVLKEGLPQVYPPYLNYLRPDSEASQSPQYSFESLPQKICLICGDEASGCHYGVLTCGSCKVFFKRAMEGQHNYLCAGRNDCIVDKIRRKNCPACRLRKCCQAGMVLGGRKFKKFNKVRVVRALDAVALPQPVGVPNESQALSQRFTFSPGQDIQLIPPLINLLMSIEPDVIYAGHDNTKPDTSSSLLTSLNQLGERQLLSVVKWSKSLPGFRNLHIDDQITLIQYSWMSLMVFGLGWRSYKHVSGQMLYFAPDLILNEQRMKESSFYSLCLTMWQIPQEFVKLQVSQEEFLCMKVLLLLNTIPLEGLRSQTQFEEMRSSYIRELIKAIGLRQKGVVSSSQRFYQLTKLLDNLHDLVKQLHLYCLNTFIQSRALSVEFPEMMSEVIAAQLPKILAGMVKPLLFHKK
# Outline: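 Agonist mode, quantitative HTS format in a HEK 293T line expressing a UAS-controlled beta-lactamase reporter; 16 hr compound exposure at 37C in 2% charcoal-stripped FBS, then LiveBLAzer B/G FRET fluorescence.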
# [17] = qHTS assay to identify small molecule agonists of the TGF-beta/Smad signaling pathway (AID 1346859; active means well fitted activation curve with a large enough effect in the signal ratio in the repeat runs, not every such curve was filed as active; the % refers to the signal ratio; further: series mostly up to about 77 µM)
# Outline: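 Smad-responsive beta-lactamase reporter cells (HEK 293T) received compounds from DMSO stocks after overnight attachment, were incubated 5 hr, then treated 2 hr with FRET substrate before dual-emission fluorescence measurement (405 nm excitation).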
# [18] = molecular target: Progesterone receptor (Homo sapiens) (UniProt P06401); test: qHTS assay to identify small molecule antagonists of the progesterone receptor (PR) signaling pathway (AID 1346795; active means well fitted inhibition curve with a large enough effect in the signal ratio in the repeat runs, not every such curve was filed as active; the % refers to the signal ratio; further: potency means the concentration at half of the fitted maximal effect)
# Outline: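 HEK293T PR-UAS-bla reporter cells in charcoal-stripped serum (2%) received compound after a 6 hr settling period, followed by R5020 agonist at 1 nM final; 16 hr incubation preceded the FRET substrate step and fluorescence measurement.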
smiles,measurement,setting,value
CC1(C)[C@H](C(=O)O[C@H](C#N)c2cccc(Oc3ccccc3)c2)[C@@H]1/C=C(\Cl)C(F)(F)F,Potency,[1],inactive
same,Potency,[2],inactive
same,Potency,[3],inactive
same,Potency,[4],inactive
same,Potency,[5],inactive
same,Potency,[6],inactive
same,Potency,[7],inactive
same,Potency,[8],inactive
same,Potency,[9],inactive
same,Potency,[10],inactive
same,Potency,[11],inactive
same,Potency,[12],inactive
CCCCCCCCCCCCBr,Potency,[1],inactive
same,Potency,[2],43.3 µM (active)
same,Potency,[13],inactive
same,outcome,[14],inactive
same,Potency,[15],inactive
same,Potency,[4],inactive
same,Potency,[16],inactive
same,Potency,[7],inactive
same,Potency,[8],inactive
same,outcome,[17],inactive
same,Potency,[9],inactive
same,Potency,[10],inactive
same,Potency,[11],inactive
same,Potency,[12],inactive
C[CH2][Hg][N]1C(=O)C2C(C1=O)C1(Cl)C(Cl)=C(Cl)C2(Cl)C1(Cl)Cl (centres undefined),Potency,[1],13 µM (active)
same,Potency,[2],9.2 µM (active)
same,Potency,[3],11.6 µM (active)
same,cAMP activity change,[14],11% [at 18.9 µM]
same,Potency,[5],14.6 µM (active)
same,"activity change, negative = cytotoxicity",[8],0.501% [at 15.8 µM]
same,caspase activation,[12],-9.39% [at 19 µM]
Clc1ccc(-c2ccc(Cl)c(Cl)c2Cl)c(Cl)c1Cl,Potency,[1],inactive
same,Potency,[2],58.2 µM (active)
same,Potency,[13],inactive
same,outcome,[14],inactive
same,Potency,[15],58.2 µM (active)
same,Potency,[4],inactive
same,Potency,[16],inactive
same,Potency,[5],23.2 µM (active)
same,Potency,[6],41.2 µM (active)
same,Potency,[7],inactive
same,Potency,[8],inactive
same,Potency,[9],inactive
same,Potency,[10],inactive
same,Potency,[11],inactive
Brc1c(Br)c(Br)c(Oc2c(Br)c(Br)c(Br)c(Br)c2Br)c(Br)c1Br,"activity change, negative = cytotoxicity",[1],4.12% [at 19 µM]
same,"activity change, negative = cytotoxicity",[2],-3.73% [at 19 µM]
same,"activity change, negative = cytotoxicity",[3],4.03% [at 19 µM]
same,"activity change, negative = inhibition",[15],0.486% [at 19 µM]
same,"activity change, negative = cytotoxicity",[4],-0.0832% [at 19 µM]
same,"activity change, negative = inhibition",[18],0.347% [at 18.9 µM]
same,"activity change, negative = cytotoxicity",[5],-6.81% [at 18.9 µM]
same,"activity change, negative = cytotoxicity",[6],-0.672% [at 19 µM]
same,"viability change, negative = cytotoxic",[7],12.3% [at 15.8 µM]
same,activation,[17],4.57% [at 15.8 µM]
same,"activity, negative = inhibition",[9],2.65% [at 10.5 µM]
same,activation,[10],-0.444% [at 11.8 µM]
same,"activity change, negative = cytotoxicity",[11],1.58% [at 19 µM]
same,caspase activation,[12],-0.566% [at 19 µM]
CCN,Potency,[1],inactive
same,Potency,[2],inactive
same,outcome,[14],inactive
same,Potency,[4],inactive
same,Potency,[16],inactive
same,Potency,[18],inactive
same,Potency,[5],inactive
same,Potency,[6],inactive
same,Potency,[8],inactive
same,outcome,[17],inactive
same,Potency,[9],inactive
same,Potency,[10],inactive
same,Potency,[11],inactive
same,Potency,[12],inactive
Fc1ccc(Oc2ccnc3cc(Cl)cc(Cl)c23)cc1,Potency,[1],inactive
same,Potency,[2],inactive
same,Potency,[3],inactive
same,Potency,[4],inactive
same,Potency,[16],inactive
same,Potency,[5],inactive
same,Potency,[8],inactive
same,outcome,[17],inactive
same,Potency,[12],inactive
N#CSCSC#N,Potency,[1],70.1 µM (active) and 67.9 µM (active)
same,Potency,[2],27.9 µM (active) and 27 µM (active)
same,Potency,[3],55.7 µM (active) and 48.1 µM (active)
same,Potency,[15],55.7 µM (active)
same,Potency,[6],inactive
same,Potency,[8],inactive
same,Potency,[9],inactive
same,Potency,[10],inactive
same,Potency,[11],39.8 µM (active) and 53.9 µM (active)
CN(C)S(=O)(=O)N(SC(F)(Cl)Cl)c1ccccc1,Potency,[1],30.6 µM (active)
same,Potency,[2],38.6 µM (active)
same,outcome,[14],inactive
same,Potency,[4],inactive
same,Potency,[18],48.6 µM (active)
same,Potency,[5],61.1 µM (active)
same,outcome,[17],inactive
same,Potency,[9],12 µM (active)
same,Potency,[10],inactive
same,Potency,[11],24.3 µM (active)
same,Potency,[12],inactive
